Measured values taken from PubChem BioAssay (NCI).
Compounds without any hit were thinned out: in the full panel of roughly 79,000, 15% have a hit. Unmarked numbers belong to inactive results. Active and inactive are the calls of the source. No stated cut-off is given here; in the data, active means growth inhibition above about 70%; inactive means the rest. *1 amine or outer side, *2 acyl side, *3 side chain or, on linkers, in order; H or OH if unused. Where a SMILES comes first, the peptide text is derived from it. [ ]: non-standard residue; d: D form. The star is where a group is joined. X5 = CCC(=O)CC1CC(C)CC(C(=O)[*:2])N1[*:1]; X4 = CCCCCCCCC(C)C(=O)*; Aib = CC(C)(N)C(=O)O; X6 = CC(CN(C)CCO)N*

What was measured:
[1] = NCI Yeast Anticancer Drug Screen. Data for the rad50 strain (AID 155);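 further: 0% = growth of vehicle-only cultures of the same strain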; details: S. cerevisiae rad50 strain growth inhibition, stronger effect = higher value
Outline: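 Vehicle-treated cultures provide the reference for the growth inhibition reported for compound-exposed, repair-deficient yeast.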

[2] = NCI Yeast Anticancer Drug Screen. Data for the mec2-1 strain (AID 157); details: S. cerevisiae mec2-1 strain, stronger effect = higher value
Outline: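 Test agents were screened against the mec2-1 yeast strain, with defined DNA repair or cell cycle alteration. Growth was scored as inhibition against vehicle-only controls.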

[3] = NCI Yeast Anticancer Drug Screen. Data for the sgs1 mgt1 strain (AID 161);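 further: 0% = growth of cultures given vehicle only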; details: S. cerevisiae sgs1 mgt1 strain, stronger effect = higher value
Outline: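 Mutant yeast exposed to compound; growth scored against vehicle-only wells.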

[4] = NCI Yeast Anticancer Drug Screen. Data for the cln2 rad14 strain (AID 165);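 further: 0% = growth equal to vehicle treated cultures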; details: S. cerevisiae cln2 rad14 strain, stronger effect = higher value
Outline: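 Growth of compound-exposed yeast (cln2 rad14 genotype) measured and expressed as inhibition relative to vehicle.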

[5] = NCI Yeast Anticancer Drug Screen. Data for the bub3 strain (AID 167); details: S. cerevisiae bub3 mutant strain, stronger effect = higher value
Outline: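 Mutant yeast screening strain plus compound; vehicle-treated cultures serve as the 0% inhibition reference.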

[6] = NCI Yeast Anticancer Drug Screen. Data for the mlh1 rad18 strain (AID 175); details: S. cerevisiae mlh1 rad18 strain growth inhibition, stronger effect = higher value
Outline: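 In this whole-cell yeast screen, a strain with altered DNA damage repair is challenged with compound, and its growth is measured against matched vehicle-treated controls.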

[7] = at 5.0 µM (retest, dose inferred, filed as 0.5)
[8] = at 50.0 µM (retest, dose inferred, filed as 5.0)

Row | SMILES | growth inhibition [1, 7] | growth inhibition [1, 8] | growth inhibition ([1]; at 50.0 µM) | growth inhibition [2, 7] | growth inhibition [2, 8] | growth inhibition ([2]; at 50.0 µM) | growth inhibition [3, 7] | growth inhibition [3, 8] | growth inhibition ([3]; at 50.0 µM) | growth inhibition [4, 7] | growth inhibition [4, 8] | growth inhibition ([4]; at 50.0 µM) | growth inhibition [5, 7] | growth inhibition [5, 8] | growth inhibition ([5]; at 50.0 µM) | growth inhibition [6, 7] | growth inhibition [6, 8] | growth inhibition ([6]; at 50.0 µM)
1 | Nc1nc2ncc(CNc3ccc(C(=O)NC(CCC(=O)NC(CCC(=O)NC(CCC(=O)NC(CCC(=O)NC(CCC(=O)O)C(=O)O)C(=O)O)C(=O)O)C(=O)O)C(=O)O)cc3)nc2c(=O)[nH]1 (stereo unspecified) | -19% | -9% | 25.2% | 0% | -6% | 18.3% | 0% | -12% | 24.6% | 12% | 1% | 47% | -5% | -2% | -19.5% | 10% | 20% | 8.35%
2 | CC(C)N=C(N)/N=C(\N)Nc1ccc2ccc3ccccc3c2c1 | 3% | 99% (active) | 99.8% (active) | -9% | 99% (active) | 25.1% | 12% | 100% (active) | 99.7% (active) | 3% | 100% (active) | 99.5% (active) | 27% | 99% (active) | 46.3% | 41% | 99% (active) | 99.7% (active)
3 | C/C=C/c1cc2c(c(=O)o1)C(=O)[C@@H](O)[C@H](C)O2 | 8% | 17% | 23.5% | 11% | 21% | 2% | 15% | 30% | 34.5% | 8% | 11% | -1.15% | 14% | 28% | 18.9% | 8% | 26% | 60.3%
4 | CC(=O)N1CC(=O)NC1=S | -10% | -18% | 69.6% | -11% | -14% | 39.9% | -5% | -17% | 25.3% | -4% | 7% | 53.1% | -36% | -12% | 5.45% | -24% | -33% | 67.3%
5 | Cc1ccc(/C=C2\CNC/C(=C\c3ccc(C)cc3)C2=O)cc1 | 68% | 96% (active) | 86% (active) | 54% | 98% (active) | 86.4% (active) | 76% (active) | 98% (active) | 90.5% (active) | 55% | 91% (active) | 77.2% (active) | 75% (active) | 97% (active) | 87.2% (active) | 78% (active) | 97% (active) | 83.8% (active)
6 | CCCCCCCCC(=O)OCCCC(CCC(CCC1CCCO1)OC(=O)CCCCCCCC)OC(=O)CCCCCCCC (stereo unspecified) | -19% | 10% | 82.3% (active) | 3% | 12% | 37% | -12% | 33% | 42.4% | -17% | 31% | 14.3% | -7% | 12% | 29.8% | -2% | 23% | 62.4%
7 | COc1cc(NCc2ccc3nc(N)nc(N)c3c2C)cc(OC)c1OC (tested in a mixture with another compound) | 24% | 54% | 12.3% | 18% | 87% (active) | 51.8% | 12% | 31% | 43.2% | 23% | 23% | 2.8% | 17% | 24% | 5.05% | 23% | 36% | -45.4%
8 | CCCCCCCCC(C)C(=O)N1CCCC1C(=O)N1C(CC(=O)CC)CC(C)CC1C(=O)NC(C)C(=O)NC(C)(C)C(=O)NC(C)(C)C(=O)NC(C(=O)NC(C)C(=O)NC(C)(C)C(=O)NC(C)(C)C(=O)NC(C)CN(C)CCO)C(C)CC (stereo unspecified) (X4-P[X5]A[Aib][Aib]IA[Aib][Aib]-X6; configuration not given here) | 98% (active) | 100% (active) | 91.6% (active) | 99% (active) | 100% (active) | 93.5% (active) | 99% (active) | 100% (active) | 92.8% (active) | 99% (active) | 99% (active) | 90.9% (active) | 99% (active) | 99% (active) | 92.4% (active) | 99% (active) | 99% (active) | 89.7% (active)
9 | O=C(O)c1cc2c(s1)C(=O)c1sccc1C2=O | 37% | 75% (active) | 71.5% (active) | 33% | 69% | 57.6% | 39% | 66% | 72% (active) | 12% | 30% | 54.9% | 36% | 79% (active) | 71.2% (active) | 39% | 79% (active) | 92.8% (active)
10 | CCOc1cc2c(cc1O)/C(=N\OC)C[C@@H]1[C@@H]2CC[C@]2(C)[C@@H](O)CC[C@@H]12 | 16% | 59% | 13.9% | 0% | 42% | -2.45% | 5% | 86% (active) | 9.8% | 23% | 67% | 24.8% | 25% | 71% (active) | 13.6% | 16% | 68% | 79.1% (active)
11 | Cc1cc(Br)c2nsnc2c1[N+](=O)[O-] | 33% | 94% (active) | 54.4% | 43% | 97% (active) | 78.5% (active) | 30% | 85% (active) | 80.8% (active) | 32% | 88% (active) | 71.2% (active) | 20% | 87% (active) | 68.7% | 37% | 95% (active) | 77.9% (active)
12 | O=C(O)c1cccc2cccc(-c3c4ccc(=O)c(O)c-4oc4c(O)c(O)ccc34)c12 | 86% (active) | 96% (active) | 87% (active) | 84% (active) | 97% (active) | 90% (active) | 93% (active) | 98% (active) | 90% (active) | 62% | 97% (active) | 89% (active) | 93% (active) | 97% (active) | 87.5% (active) | 96% (active) | 95% (active) | 85.7% (active)
13 | Cc1onc(-c2ccccc2)c1C(=O)N/N=C/c1cc(Cl)cc(Cl)c1O | 92% (active) | 95% (active) | 80.6% (active) | 96% (active) | 96% (active) | 88.5% (active) | 93% (active) | 98% (active) | 90.8% (active) | 87% (active) | 96% (active) | 84.5% (active) | 94% (active) | 63% | 87.8% (active) | 96% (active) | 94% (active) | 85.2% (active)
14 | CC(O)C(O)C(O)C(O)C(O)C(=O)NNc1ccccc1 (stereo unspecified) | 9% | 75% (active) | 44% | -1% | 37% | 52.6% | 7% | 40% | 63.2% | 10% | 71% (active) | 13.5% | 29% | 91% (active) | 75.6% (active) | 26% | 85% (active) | 83.2% (active)
15 | OC(c1cc(-c2ccc(Cl)cc2)nc2c(Cl)cccc12)C1CCCCN1 (stereo unspecified) | 73% (active) | 93% (active) | 99.8% (active) | 26% | 55% | 99.8% (active) | 93% (active) | 100% (active) | 99.9% (active) | 20% | 66% | 99% (active) | 28% | 93% (active) | 99.5% (active) | 69% | 88% (active) | 99.5% (active)
16 | C=C1C(=O)C2=CC1CCC(=O)C1(C)CCC(OC(C)=O)C(C)(C)C1CC2O (stereo unspecified) | 16% | 52% | 82.1% (active) | 10% | 70% (active) | 82.8% (active) | 12% | 46% | 78.7% (active) | 16% | 40% | 65% | 15% | 83% (active) | 87% (active) | 15% | 65% | 73.7% (active)
17 | CN(C)c1ccc(/C=C/c2ccnc3ccccc23)cc1 | -6% | 95% (active) | 78.1% (active) | 0% | 97% (active) | 84.5% (active) | -1% | 97% (active) | 92.3% (active) | -10% | 35% | -15.1% | -1% | 97% (active) | 91.5% (active) | 19% | 93% (active) | 89.1% (active)
18 | Cc1cc2nc(CC(=O)c3ccncc3)c(=O)[nH]c2cc1C | -28% | 9% | 6.65% | 8% | -11% | 11.7% | 1% | 17% | 21.6% | – | – | – | -5% | 24% | 7.45% | -18% | 21% | 73.1% (active)
